Screens (PubChem)
Rows were chosen to be rich in hits. Some 2.3% of all compounds tested hit in one or more screens of this group.
USP1-UAF1 inh = blocks the human USP1/UAF1 deubiquitinase complex; AID 743255; O94782; Potency, µM (series often up to 57.1 µM), hits mostly inhibitors; 390,000 compounds, 0.23% hits; recombinant USP1/UAF1, Ub-Rhodamine cleavage fluorescence; note: nearly all actives have a fitted effect of over 60% in size
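USP1/UAF1 complex (1 nM) preincubated 15 min at room temperature with compound, then Ub-Rho substrate (150 nM final) added. Kinetic fluorescence at 480/540 nm over 6 reads at 60 s intervals; 50 mM HEPES pH 7.8, 0.5 mM EDTA, 0.1 mg/ml BSA, 1 mM TCEP, 0.01% Tween-20.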
Tau fluor cs = counter-screen for tau fibril formation inhibitors. tau K18 P301L Alexa594 fluorescence, heparin fibrillization. Potency, µM (series often up to 57.7 µM). 280,000 compounds, 0.93% hits; note: nearly all actives have a fitted effect of over 55% in size
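Human tau K18 P301L (15 uM unlabeled, 0.24 uM Alexa 594-labeled) in 100 mM sodium acetate pH 7 with 20 uM heparin, 6 hr at 37 C. ThT 30 uM added, 1 hr ambient; Alexa 594 FP and total fluorescence read at 555/632 nm.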
Tau fibril ThT = inhibitors of human tau fibril formation, thioflavin T binding; P10636; Potency, µM (top dose mostly 57.4 µM), most hits filed as inhibitors; recombinant tau K18 P301L, heparin-induced fibrillization, ThT fluorescence; 270,000 compounds, 2.1% hits; note: nearly all actives have a fitted effect of over 55% in size
Target sequence (P10636 561-689 P618L limits assumed): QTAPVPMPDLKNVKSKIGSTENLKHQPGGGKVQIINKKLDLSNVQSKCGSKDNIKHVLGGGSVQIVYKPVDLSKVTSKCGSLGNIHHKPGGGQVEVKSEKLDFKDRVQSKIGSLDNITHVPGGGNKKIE
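Recombinant human tau K18 fragment […] carrying P301L, 15 uM unlabeled plus 0.24 uM Alexa 594-labeled, was fibrillized with 20 uM heparin in 100 mM sodium acetate pH 7 for 6 hr at 37 C; 30 uM ThT fluorescence read after 1 hr.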
Tau FP inhib = blocks human tau fibril formation measured by polarization. Potency, µM (doses to about 57.7 µM), usual class: inhibitors. K18 P301L tau heparin fibrillization, Alexa594 FP, 6 h. 280,000 compounds, 0.39% hits. P10636; note: nearly all actives have a fitted effect of over 55% in size
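Heparin (20 uM) drove fibril formation of recombinant tau K18 P301L, 15 uM unlabeled with 0.24 uM Alexa 594 label, for 6 hr at 37 C in 100 mM sodium acetate pH 7. Fluorescence polarization (555/632 nm) read 1 hr after 30 uM ThT.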
Coupling enz = counter-screen for Giardia aldolase inhibitors: coupling enzyme system; coupling enzyme system counterscreen, AmpLite Red fluorescence; 290,000 compounds, 0.67% hits; activity change, negative = inhibition, % at 58.2 µM, hits read low; in the data active = activity change below about -30%
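Final compound at 57.5 uM, incubated 10 min at RT with coupling enzyme reagent (glyceraldehyde-3-phosphate), then 20 min with substrate and AmpLite Red detection. Fluorescence read at 525/598 nm; tests interference with the coupling assay, not aldolase inhibition.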
A number is an active result; – = inactive; ? = inconclusive; · = no result given; [ ] = another dose, or the depositor's remark. Unless noted, calls come from the whole dose curve; as a rule, active = well fitted curve in the direction sought with a large enough effect; inconclusive = small, poorly fitted or top-dose-only effect, or another doubt; inactive = no such curve, though single readings can be large; an effect the other way counts as inactive or inconclusive.

SMILES | USP1-UAF1 inh | Tau fluor cs | Tau fibril ThT | Tau FP inhib | Coupling enz
N#Cc1c(N)n(-c2cccc(Cl)c2)c2nc3ccccc3nc12 | ? | – | – | – | ·
C[n+]1cccc2cccc([O-])c21 | 6.31µM | – | 15.8µM | ? | -45.1
O=C(c1ccccc1Cl)N(C(=O)c1ccccc1Cl)c1nccc(-c2cccs2)n1 | – | – | – | – | -42.0
O=C(NCc1ccccc1)c1nnc(Cc2cccc(F)c2)o1 | – | – | – | – | ·
O=C(N/N=C\c1c(O)ccc2ccccc12)c1cncc(Br)c1 | 31.6µM | · | · | · | –
CCN(CC)c1cc(C)c2cc(NC(=O)/C=C/c3ccccc3OC(C)C)ccc2n1 | – | 7.9µM[quencher] | ? | ? | ·
O=C(/C=C/c1cccc([N+](=O)[O-])c1)Nc1cccc(NC(=O)c2cccs2)c1 | – | 12.6µM[quencher] | ? | ? | –
O=C(c1cccc(F)c1)N1CCC2(CCN(Cc3cc(C(F)(F)F)cc(C(F)(F)F)c3)CC2)CC1 | · | · | · | · | –
O=S(=O)(NCc1csc(-c2cccnc2)n1)c1ccc(Cl)s1 | – | – | ? | – | –
O=C(Nc1ccc(Br)c2ccccc12)c1ccc2ccccc2c1O | – | 17.8µM[quencher] | 17.8µM | ? | –
Oc1ccc(C=Nc2cccc3ncccc23)c(O)c1 | – | – | ? | – | -37
CCOC(=O)c1ccccc1NC(=O)Cn1c(=O)n(-c2ccc(CC)cc2)c(=O)c2c(C)c(C(=O)N(C)C)sc21 | – | – | – | – | ·
Cc1cccc2c3c(ccc12)C1=C(C(=O)C3=O)[C@@H](C)CO1 | · | · | · | · | -41.6
COc1ccc(Nc2nc(-c3c[nH]c4ccccc34)cs2)cc1 | – | 13µM[quencher] | 8.9µM | ? | –
O=C(Nc1ccc(Cl)c(Cl)c1)Nc1nnc(CC2=CCCCC2)s1 | – | ? | – | 8.91µM | –
CC(=O)Nc1ccc(NC(=O)CC(C)n2ccc(C)n2)cc1 (configuration not stated) | – | – | – | – | ·
O=C(Nc1cccc(F)c1)N1CC=C(c2ccc(Cl)cc2)CC1 | – | ? | ? | ? | –
OCc1c(OCc2cccc(F)c2)ccc2ccccc12 | – | · | · | · | –
CC1(C)CC(=O)C2=C(C1)OC1=C(C(=O)CC(C)(C)C1)C2c1cc([N+](=O)[O-])cc([N+](=O)[O-])c1O | – | – | – | – | -36
Cc1nc(S(=O)(=O)N2CCN(c3ccccc3F)CC2)cn1C | – | – | – | – | ·
COc1cccc(-c2cn3c(n2)sc2cc(C(=O)NCCc4ccccc4)ccc23)c1 | – | – | – | – | ·
C=CCn1c2ccccc2c2nnc(SCC(N)=O)nc21 | – | · | · | · | –
Cc1cc([N+](=O)[O-])nn1CC(=O)NC1CCCCC1 | – | · | · | · | –
C/C(Cn1nnc([N+](=O)[O-])n1)=N\NC(=O)c1cccc(Cl)c1 | – | – | – | – | -36.1
CCOc1ccc(Cl)cc1/C=N/NC(=O)c1ccccc1 | – | – | – | – | –
SMILES | USP1-UAF1 inh | Tau fluor cs | Tau fibril ThT | Tau FP inhib | Coupling enz
Cc1ccc(NCC(=O)c2ccc([N+](=O)[O-])cc2)cc1 | – | ? | 17.8µM | ? | –
CCCOc1ccccc1C(=O)N1CCCCC1CCN1CCOCC1 (configuration not stated) | – | – | – | – | ·
O=C(NCc1ccccc1)c1ccc(Cn2c(=O)c3cccn3c3cccnc32)cc1 | – | – | – | – | ·
COc1ccc(/C=C/C(=O)c2ccc(Cl)cc2)c(OC)c1 | – | – | ? | – | –
CCCCc1nc2c(c3c1C[C@H](C)OC3)CN(S(=O)(=O)c1ccc(C)cc1)CC2 | · | –[11.6 µM] | –[11.5 µM] | –[11.6 µM] | –
CSc1ccc(CCNC(=O)CCCn2nc(C)c3sc4ccccc4c3c2=O)cc1 | – | ? | ? | ? | ·
CCOC(=O)c1c(C)[nH]c(C2=NNC(=Nc3ccccc3OC)SC2)c1C | ? | ? | 7.94µM | – | –
COc1ccc(NC(=O)CSc2nc3c(c(-c4cccs4)c2C#N)CN(C)CC3)cc1OC | – | 25.1µM[quencher] | 25.1µM | ? | –
COc1cccc(C(=O)C(CCC#N)c2ccccc2)c1 (configuration not stated) | – | · | · | · | ·
O=C(/C=C/c1cccc([N+](=O)[O-])c1)Nc1cccc(NC(=O)c2ccco2)c1 | – | ? | ? | – | –
N#C/C(=C\c1ccc(-c2ccccc2C(=O)O)o1)c1nc2ccccc2[nH]1 | ? | – | ? | – | –
CN(C)/C=C1/C(=O)N(c2ccc([N+](=O)[O-])cc2)N=C1c1ccccc1 | · | ? | 22µM | – | –
CC1CCc2c(sc3ncnc(SC(C)C(=O)NCC4CCCO4)c23)C1 (configuration not stated) | – | · | · | · | ·
CN(C)/C=C1\C(=O)N(c2ccc([N+](=O)[O-])cc2)N=C1c1ccccc1 | – | ? | 18µM | ? | –
Cc1c(NC(=O)/C(C#N)=C/c2ccc(-c3cccc(Cl)c3)o2)c(=O)n(-c2ccccc2)n1C | – | – | 12.6µM | – | –
COc1ccc(CC(=O)NNS(=O)(=O)c2ccccc2[N+](=O)[O-])cc1 | – | · | · | · | –
Nc1nc2ccc(C(=O)Nc3ccccc3)cc2s1 | – | – | – | – | –
COc1ccc2nc(NC(=O)Nc3ccccc3OC)sc2c1 | – | · | · | · | –
CCCCCCCCCCCC(=O)c1c(O)cccc1O | – | 12.6µM[quencher] | ? | ? | –
CC(/C=C1\SC(=S)N(CC(=O)O)C1=O)=C\c1ccccc1 | – | – | 7.94µM | – | –
COc1ccc(Nc2nc(N/N=C/c3ccc(N(C)C)cc3)nc(C)c2[N+](=O)[O-])cc1 | – | 11.2µM[quencher] | 3.16µM | – | –
C=CCSc1nnc(-c2ccccc2N=Cc2c(C)[nH]n(-c3ccccc3)c2=O)c(=O)[nH]1 | – | – | ? | – | –
COc1cccc(C(=O)/C=C/Nc2cc(C)ccc2O)c1 | ? | 15.8µM[quencher] | 3.55µM | – | –
CCc1ccc(NC(=O)c2ccc3nc(N)sc3c2)cc1 | – | ? | ? | 25µM | –
Cc1ccc(C2C3CSCC=C3C(C#N)=C(N)C2(C#N)C#N)cc1 (configuration not stated) | ? | – | 20µM | ? | –
SMILES | USP1-UAF1 inh | Tau fluor cs | Tau fibril ThT | Tau FP inhib | Coupling enz
COc1cc([C@@H]2c3cc4c(cc3[C@@H](O[C@@H]3O[C@H]5CO[C@@H](C)O[C@@H]5[C@@H](O)[C@H]3O)[C@@H]3COC(=O)[C@@H]23)OCO4)cc(OC)c1O | · | – | – | – | -49
Cc1ccc(NC(=O)CN2C(=O)N/C(=C/c3ccc(C)o3)C2=O)cc1 | – | – | ? | ? | –
Cc1ccc2[nH]c(=O)c3cc(C(=O)N4CCN(c5ccccc5F)CC4)sc3c2c1 | – | – | – | – | ·
COc1ccc(C(=O)c2sc3nc(-c4ccccc4)ccc3c2N)cc1OC | – | ? | – | – | –
COC(=O)N/N=C\c1cccc(OC(=O)c2cccs2)c1 | – | – | – | – | –
CCN(CC)c1ccc(/C=C(/C#N)c2nc3ccc(C)cc3[nH]2)c(OC(C)C)c1 | 25.1µM | ? | ? | – | –
CCc1sc(/C=C(/C#N)C(N)=S)cc1[N+](=O)[O-] | – | ? | 28.2µM | ? | –
COc1ccc(C(=O)Oc2ccc(C3NC(=O)c4c(sc5c4CCN(C)C5)N3)cc2OC)cc1 (configuration not stated) | ? | – | 4µM | ? | ·
